Data on 34 compounds can be found in the supplement of paper PMC7669877.

Each structure is given as a SMILES string. ± gives the uncertainty stated by the source.

The assay relates to Candidatus Liberibacter solanacearum in potato hairy roots. The assay can be described thus: relative CLso titer (% of untreated control); higher = less inhibition of bacterial titer. The settings on record: 10 µM; 72 h. The method, then: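 Primary screen of ~220 Spectrum collection (MicroSource) compounds at 10 µM (0.1% DMSO) on Candidatus Liberibacter solanacearum-infected potato hairy roots in multi-well plates (Gamborg B-5 medium, vacuum infiltrated, 21 °C, dark, 72 h). CLso titer was measured by qPCR of 16S rDNA normalised to potato RPL2 (2^-ddCq), pairwise-standardised against untreated controls, averaged over two biological replicates and expressed as % of untreated.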
Consider `CC(C(=O)O)c1cccc(C(=O)c2ccccc2)c1` (centres undefined), for which the “relative CLso titer” value was found to be 132 ± 34%.

Turning to `CO/N=C(\C(=O)N[C@@H]1C(=O)N2C(C(=O)O)=C(COC(C)=O)CS[C@H]12)c1csc(N)n1`, the “relative CLso titer” value is 68.6 ± 14%. Next, `CN(C)CCOC(c1ccccc1)c1ccccc1.Cn1c(=O)c2[nH]c(Cl)nc2n(C)c1=O`: 127 ± 74%. Turning to `C=C1CC[C@H](O)C/C1=C/C=C1\CCC[C@]2(C)[C@@H]([C@H](C)/C=C/[C@H](C)C(C)C)CC[C@@H]12`, the “relative CLso titer” value stood at 113 ± 37%.

`CO[C@@]1(NC(=O)CSCC#N)C(=O)N2C(C(=O)O)=C(CSc3nnnn3C)CS[C@@H]21`: the “relative CLso titer” value came to 114 ± 30%. The result for `C#C[C@]1(O)CC[C@H]2[C@@H]3CCC4=Cc5oncc5C[C@]4(C)[C@H]3CC[C@@]21C` reads 154 ± 40%. Next, `O=C(O)Cc1ccccc1Nc1c(Cl)cccc1Cl`: 151 ± 55%; `Oc1ccc(Cl)c2cccnc12`: 36.8 ± 11%.

In the case of `C[C@H]1O[C@H](O[C@H]2[C@H](O)[C@@H](O)[C@@H](O[C@H]3[C@H](O)[C@@H](O)C(O)O[C@@H]3CO)O[C@@H]2CO)[C@H](O)[C@@H](O)[C@@H]1N[C@H]1C=C(CO)[C@@H](O)[C@H](O)[C@H]1O` (some centres undefined), the “relative CLso titer” value is 135 ± 70%. The result for `OCCN(CCO)c1nc(N2CCCCC2)c2nc(N(CCO)CCO)nc(N3CCCCC3)c2n1` reads 107 ± 26%; that for `C[C@H]1c2cccc(O)c2C(=O)C2=C(O)[C@]3(O)C(=O)C(C(N)=O)=C(O)[C@@H](N(C)C)[C@@H]3[C@@H](O)[C@@H]21`, 125 ± 12%; that for `CCN(CC)CCOC(=O)C1(C2CCCCC2)CCCCC1`, 90.3 ± 40%. The result for `CCN(CC)CCOc1ccc(C(=C(Cl)c2ccccc2)c2ccccc2)cc1` reads 42.7 ± 2.2%; that for `COc1cc(CNC(=O)CCCC/C=C/C(C)C)ccc1O`, 130 ± 4.3%. Next, `C[C@]12CC[C@@H]3c4ccc(O)cc4CC[C@H]3[C@@H]1CC[C@@H]2O`: 126 ± 25%; `COc1cccc2c1C(=O)c1c(O)c3c(c(O)c1C2=O)C[C@@](O)(C(C)=O)C[C@@H]3O[C@H]1C[C@H](N)[C@H](O)[C@H](C)O1`: 202 ± 6.5%; `CN1CCC[C@@H]1CCO[C@](C)(c1ccccc1)c1ccc(Cl)cc1`: 44.3 ± 12%.

As for `CCN1CCC[C@H]1CNC(=O)c1cc(S(N)(=O)=O)ccc1OC`, the “relative CLso titer” value was found to be 118 ± 86%.

As for `CC(=O)O[C@]1(C(C)=O)CC[C@H]2[C@@H]3C=C(Cl)C4=CC(=O)[C@@H]5C[C@@H]5[C@]4(C)[C@H]3CC[C@@]21C`, the “relative CLso titer” value was 114 ± 4.7%. Next, `NCCCC[C@H](N[C@@H](CCc1ccccc1)C(=O)O)C(=O)N1CCC[C@H]1C(=O)O`: 105 ± 33%; `CC(C)NCC(O)COc1ccc(CC(N)=O)cc1` (centres undefined): 106 ± 58%. Next, `CO[C@@]1(NC(=O)Cc2cccs2)C(=O)N2C(C(=O)O)=C(COC(N)=O)CS[C@@H]21`: 130 ± 27%. The result for `C[C@]12CC[C@@H]3c4ccc(OC(=O)c5ccccc5)cc4CC[C@H]3[C@@H]1CC[C@@H]2O` reads 155 ± 66%; that for `CCCCOc1cc(C(=O)NCCN(CC)CC)c2ccccc2n1`, 147 ± 76%.

In the case of `CCN(CC)C(=O)[C@@]1(c2ccccc2)C[C@H]1CN`, the “relative CLso titer” value is 48.9 ± 6%. Next, `CC/C(=C(/CC)c1ccc(O)cc1)c1ccc(O)cc1`: 94.4 ± 41%; `Cc1onc(-c2ccccc2Cl)c1C(=O)N[C@@H]1C(=O)N2[C@@H]1SC(C)(C)[C@@H]2C(=O)O`: 46.2 ± 1.5%; `CO[C@@]1(NC(=O)C2SC(=C(C(N)=O)C(=O)O)S2)C(=O)N2C(C(=O)O)=C(CSc3nnnn3C)CS[C@@H]21` (some centres undefined): 138 ± 17%. For `O=C(O)c1cc(=O)c2c(OCC(O)COc3cccc4oc(C(=O)O)cc(=O)c34)cccc2o1`, the “relative CLso titer” value turned out to be 58 ± 9.1%. Next, `Cc1cc(C2CCCCC2)n(O)c(=O)c1`: 44.1 ± 7.6%; `CCOC(=O)CCC(=O)O[C@H]1[C@H](O[C@@H]2[C@@H](C)[C@H](O[C@H]3C[C@@](C)(OC)[C@@H](O)[C@H](C)O3)[C@@H](C)C(=O)O[C@H](CC)[C@@](C)(O)[C@H](O)[C@@H](C)C(=O)[C@H](C)C[C@@]2(C)O)O[C@H](C)C[C@@H]1N(C)C`: 169 ± 3.5%; `CCS(=O)(=O)CCn1c([N+](=O)[O-])cnc1C`: 116 ± 0.28%. `CC1(C)[C@@H](OC(=O)CCC(=O)O)CC[C@]2(C)[C@H]3C(=O)C=C4[C@@H]5C[C@@](C)(C(=O)O)CC[C@]5(C)CC[C@@]4(C)[C@]3(C)CC[C@@H]12`: the “relative CLso titer” value stood at 132 ± 30%.

For `CCN(CC)CCNC(=O)COc1ccc(OC)cc1`, the “relative CLso titer” value worked out at 93.2 ± 2.3%.
